{"source": "PubChem BioAssay (NCI)", "note": "Compounds without any hit were thinned out: in the full panel of roughly 83,000, 20% have a hit.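 Single-concentration screen, 48 h exposure, 96-well plates. Endpoint: percent growth. Below 10 = active.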 Active and inactive are the calls of the source.", "data": [{"tested_on": "SK-OV-3 ovarian", "assay": "NCI-60 one-dose screen, 48 h (100 = growth as untreated, 0 = no growth, -100 = all killed)", "conditions": "10 µM", "values": [{"molecule": "CCOC(=O)C1=C(N)N(c2ccccc2)C2=C(C(=O)CC(C)(C)C2)C1c1ccc(Cl)cc1", "note": "(stereo not drawn)", "growth": "43.7% (inactive)"}, {"molecule": "Brc1ccc(N/N=C/c2c[nH]c3ccccc23)nc1", "growth": "71% (inactive)"}, {"molecule": "C=CCn1c(SCC(=O)Nc2ccc(C(=O)/C=C/c3ccccc3)cc2)nnc1-c1c[nH]c2ccccc12", "growth": "86.8% (inactive)"}, {"molecule": "C/C(=C\\CSc1ccccc1C(=O)O)CCCC(C)CCCC(C)CCCC(C)C", "note": "(stereo not drawn)", "growth": "96.5% (inactive)"}, {"molecule": "COc1cc2c(cc1OC)/C(=C\\c1sc(Nc3ccc(O)cc3)nc1O)C(C(=O)O)=N2", "growth": "47.3% (inactive)"}, {"molecule": "COc1ccc(Nc2nc(N)n(Cc3cccc(Br)c3)n2)cc1", "growth": "22.8% (inactive)"}, {"molecule": "CC[C@]12C=CCN3CC[C@@]4(c5cc(C#CCNc6ccc(C)c(Nc7nccc(-c8cccnc8)n7)c6)c(OC)cc5N(C)[C@H]4[C@@](O)(C(=O)OC)[C@@H]1OC(C)=O)C32", "note": "(stereo partly drawn)", "growth": "110% (inactive)"}, {"molecule": "O=S(=O)(Nc1ncccn1)c1ccc(-n2c(-c3ccc(Br)cc3)nc(-c3ccccc3)c2-c2ccccc2)cc1", "growth": "76.4% (inactive)"}, {"molecule": "Cc1ccc2nc(COc3ccc(C(=O)NNC(=S)NC(=O)c4ccccc4)cc3)[nH]c2c1", "growth": "67.2% (inactive)"}, {"molecule": "N#Cc1c(NC(=O)c2ccc(C(F)(F)F)c(Cl)c2)sc2c1CCC(=O)C2", "growth": "-30.1% (active)"}, {"molecule": "CN1CCN(c2ccc(C(=O)/C=C/c3cc(C(F)(F)F)ccc3Cl)cc2)CC1", "growth": "6.75% (active)"}, {"molecule": "CN1CCN(Cc2ccc(C(=O)Nc3cccc(Nc4ccc5c(O)cccc5n4)c3)cc2C(F)(F)F)CC1", "growth": "-46.6% (active)"}, {"molecule": "CC(C)(C)c1ccc(NCc2cn(-c3ccc(C(=O)O)cc3)nc2-c2ccc(C#N)cc2)cc1", "growth": "112% (inactive)"}, {"molecule": "CCOc1ccc(/C=N/NC(=O)Cn2nc(Cc3ccc([N+](=O)[O-])cc3)c3onc(C)c3c2=O)cc1", "growth": "91.3% (inactive)"}]}, {"tested_on": "IGROV1 ovarian", "assay": "NCI-60 one-dose screen, 48 h (100 = growth as untreated, 0 = no growth, -100 = all killed)", "conditions": "10 µM", "values": [{"molecule": "N#Cc1ccc(-c2nn(-c3ccc(C(=O)O)cc3)cc2CNc2ccc(Oc3ccccc3)cc2)cc1", "growth": "74.7% (inactive)"}, {"molecule": "COc1cc2c(cc1OC)CN(CCCCOc1cc(O)c3c(=O)cc(-c4ccccc4)oc3c1)CC2", "growth": "95.8% (inactive)"}, {"molecule": "Cc1cc(=O)oc2cc(OCCCCOc3ccc(/C=C/C(=O)Nc4ccc(F)c(Cl)c4)cc3)ccc12", "growth": "109% (inactive)"}, {"molecule": "COc1ccc(CN2[C@@H](C(=O)NCc3ccc(C(=O)NO)cc3)Cc3c([nH]c4ccccc34)[C@@H]2C2CC2)cc1", "growth": "18.1% (inactive)"}, {"molecule": "COC(=O)c1c(C(=O)OC)c2n(c1C)[C@@H]([C@@H](C)[C@H]1CC[C@H]3[C@@H]4CCC5=CC(=O)CC[C@]5(C)[C@H]4CC[C@]13C)SC2", "growth": "75.9% (inactive)"}, {"molecule": "O=C1CCC(N2Cc3cc(CC(=O)Nc4ccc(N5CCCCC5)cc4)ccc3C2=O)C(=O)N1", "note": "(stereo not drawn)", "growth": "31.8% (inactive)"}, {"molecule": "Cn1cc(-c2cc(N)n3nc(-c4c[nH]c5ccc(Br)cc45)cc3n2)c2cc(Br)cnc21", "growth": "-21.6% (active)"}, {"molecule": "COc1ccc(C(=O)CSc2nnc(-c3c[nH]c4ccccc34)n2-c2ccccc2)cc1", "growth": "60.5% (inactive)"}, {"molecule": "CC(C)C1=C[C@@]23CC[C@@H]4[C@](C)(CCC[C@]4(C)C(=O)NCc4ccccc4)[C@H]2C[C@@H]1[C@H]1C(=O)CCC(=O)[C@H]13", "growth": "90.6% (inactive)"}, {"molecule": "Nc1nc(Nc2ccccc2)nn1Cc1c(Cl)cccc1Cl", "growth": "11.2% (inactive)"}, {"molecule": "Cc1ccc2nc(COc3ccc(C(=O)NNC(=S)NCCc4ccccc4)cc3)[nH]c2c1", "growth": "52.9% (inactive)"}, {"molecule": "COc1cc2c3c(n(CCCn4ccnc4)c(=O)c2cc1OC)-c1nc2c(cc1C3=O)OCO2", "growth": "56% (inactive)"}, {"molecule": "Cc1ccc(/C(N)=N/c2sc(-c3ccccc3)nc2-c2ccccc2)cc1", "growth": "94.3% (inactive)"}, {"molecule": "Cc1cccc(NC(=O)CSc2nc3ccc(F)cc3c(=O)n2-c2ccc(Cl)cc2)c1C", "growth": "53% (inactive)"}, {"molecule": "CCCn1c(=O)c2[nH]c(-c3ccc(OCc4nc5ccc(C)cc5[nH]4)cc3)nc2n(CCC)c1=O", "growth": "37% (inactive)"}, {"molecule": "O=S(=O)(Nc1ncccn1)c1ccc(-n2c(-c3ccccc3)nc(-c3ccccc3)c2-c2ccccc2)cc1", "growth": "103% (inactive)"}, {"molecule": "Cc1ccc(C(=O)NNC(=O)CSc2nc3ccccc3c(=O)[nH]2)cc1", "growth": "102% (inactive)"}, {"molecule": "COc1cc(OC(F)(F)F)ccc1C(=O)Nc1sc2c(c1C#N)CCC(=O)C2", "growth": "112% (inactive)"}, {"molecule": "COc1ccc(C(=O)Nc2sc3c(c2C#N)CCC(=O)C3)cc1C(F)(F)F", "growth": "13.7% (inactive)"}]}]}
